Results reported in PubChem BioAssay AID493169 (National Center for Advancing Translational Sciences (NCATS), 2011).
Results filed as inconclusive are left out. Where a call stands in place of a potency, no number is given. Activity calls are given as the source filed them. Calls follow the shape of the dose curve; as a rule, active = well fitted inhibition curve with a large enough effect; inconclusive = small, poorly fitted or top-dose-only effect; inactive = flat fitted curve, though single readings scatter.

Experiment: CHOP2 Reporter Counterscreen Assay for Inhibitors of Ubiquitin-specific Protease USP2a;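 also: activated enterokinase alone at 50 pM in a cell-free format rather than USP2a or CHOP2; nearly all actives have a fitted effect of over 55% in size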
Procedure, shortened: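 Fluorescence (485/531 nm) read 10 min after adding 25nM reporter substrate to 50 pM activated EK preincubated 30 min RT with compound; Tris pH 8.0/CaCl2/CHAPS buffer. Data normalized to buffer-alone inhibition; concentration-response curves fitted.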
Potency is read from the fitted curve at half-maximal effect.

SMILES	Potency
CCCCc1ccc(/C=C2/C(=O)ON=C2c2ccccc2)s1	inactive
O=C(NC1CCCCC1)C(c1ccco1)N(C(=O)c1csnn1)c1cccc(F)c1 (stereo unspecified)	inactive
C=C(CCC(=O)c1ccccc1)C(=O)c1ccccc1	inactive
Cc1ccccc1N=C1NC(=O)CS1	inactive
O=C(N/C(=C/c1cccnc1)C(=O)N1CCOCC1)c1ccco1	inactive
CCOc1cccc(NC(=O)/C(C#N)=C\c2cn(CC(=O)O)c3ccccc23)c1	inactive
CC(C)(C)C1CCC(=NNC(=O)CN(c2ccccc2)S(C)(=O)=O)CC1 (stereo unspecified)	inactive
O=C1S/C(=C\C=C\c2ccco2)C(=O)N1c1ccc(O)cc1	10 µM (active)
Cc1ccc(NC(=O)Cn2nc(C)c3ccccc3c2=O)cc1F	inactive
Cc1noc(/C=C/NCc2cccnc2)c1S(=O)(=O)N(C)CC(=O)N1CCc2ccccc21	inactive
Cc1ccc(S(=O)(=O)N2CCOCC2)cc1NC(=O)CN1C(=O)NC(C)(c2ccc(Cl)cc2Cl)C1=O (stereo unspecified)	inactive
CCC(=O)c1ccc(OCC(=O)NC2CCN(Cc3ccccc3)CC2)cc1	inactive
CCOC(=O)N1CCN(C(=O)CN(c2ccc(C)c(C)c2)S(=O)(=O)c2ccccc2)CC1	inactive
CCOC(=O)C1CCN(C(=O)COC(=O)c2c(C)c(CC)nc3ccccc23)CC1	inactive
COC(=O)C1Sc2[nH]c(=O)sc2C(c2ccc(Cl)cc2)C1C(=O)OC (stereo unspecified)	inactive
Cc1ccc(C(=O)N(C)CC(=O)Nc2cccc(C)c2C)o1	inactive

SMILES	Potency
CCOc1ccc2[nH]c(=O)c(CN(CCc3ccccc3)C(=O)c3cnccn3)cc2c1	inactive
Cc1cc(Cl)ccc1NC(=S)NCCCN1CCCC1=O	inactive
N#CCc1ccc(NC(=O)/C=C/c2ccc([N+](=O)[O-])o2)cc1	10 µM (active)
Cc1ccc(C(=O)C(=S)N2CCOCC2)cc1	inactive
CCn1cc(C(=O)N2CCOCC2)c(=O)c2cc(S(=O)(=O)N(C)C)ccc21	inactive
CCO[C@H]1OC(C(=O)N2CCCCCCC2)=C[C@@H](c2ccc(C(F)(F)F)cc2)[C@@H]1CCCO	inactive
COc1ccc2cc(CN(C(=O)Nc3ccccc3)C3CCCC3)c(=O)[nH]c2c1	inactive
Cc1ccc(C(=O)NCc2ccc3c(c2)OCO3)cc1N1CCCC1=O	inactive
CNc1nc(OCCNC(=O)Nc2ccccc2)nc(N2CCOCC2)n1	inactive
O=C(CSc1nc(N2CCCCC2)nc(N2CCCCC2)n1)N1CCN(c2ccccc2)CC1	inactive
CC1CC(C)CN(C(=O)CSc2nnc(-c3ccc(Cl)cc3)o2)C1 (stereo unspecified)	inactive
O=C(COC(=O)c1cc(-c2ccc(Cl)s2)nc2ccccc12)NCc1ccco1	10 µM (active)
COC(=O)c1ccc(CSc2ncnc3ccccc23)o1	inactive
O=C(NCCN1C(=O)CSC1=O)C1CC(=O)N(c2ccccc2)C1 (stereo unspecified)	inactive
COc1ccc(-c2nnn(CC(=O)N3CCOCC3)n2)cc1	inactive
